The source made the active and inactive calls.

Experiment [1] is described as follows: anti-His antibody binders, primary screen, artefact control for SMM control protein annotation, biochemical, small-molecule microarray, 635 nm fluorescence (AID 1128).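 Further: score merges feature fluorescence with signal-to-noise for each printed compound spot.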 Conditions: anti-His Alexa647 antibody binding, higher = more signal.
Experiment [2] has as its system Human papillomavirus type 1a E7 protein (residues 1-88). In words: HPV1a E7 small-molecule binders, primary screen, biochemical, small-molecule microarray, residues 1-88, 635 nm (AID 1129). The note with it: small-molecule microarray binding, fluorescence 635 nm; higher = more signal.
Experiment [3] has as its target Focal adhesion kinase 1 (Homo sapiens) (UniProt Q05397). In words: small-molecule microarray binders of FAK, primary screen, biochemical, 635/667 nm fluorescence, BSA, DTT (AID 1130).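 Further: composite of spot emission at 667 nm and signal to noise over triplicate slides.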 Conditions: PTK2 binding, 635 nm fluorescence, higher = more signal.
In experiment [4] the test system is Fibrinogen (Alexa647-labelled). In words: fibrinogen binders on compound microarrays, profiling panel, artefact control for SMM control-protein annotation, biochemical, small-molecule microarray, 635/667 nm fluorescence (AID 1131).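 Further: z-score merges 667 nm fluorescence with per-spot signal-to-noise over triplicate slides.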 Conditions: fibrinogen-A647 binding fluorescence, higher = more signal.
In experiment [5] the target is Follistatin (Homo sapiens) (UniProt P19883). In words: follistatin binders on small-molecule microarrays, primary screen, biochemical, small-molecule microarray, 635/667 nm fluorescence (AID 1132). The note with it: FST binding, 635 nm fluorescence, higher = more signal.
Experiment [6] concerns the target Fibroblast growth factor 2 (Homo sapiens) (UniProt P09038). Description: FGF2 binders on small-molecule microarrays, primary screen, biochemical, small-molecule microarray, 635/667 nm fluorescence (AID 1133). Conditions: small-molecule microarray binding, FGF2, fluorescence 635/667; higher = more signal.
Experiment [7] is described as follows: mitochondrial membrane potential change in A549 cells, profiling panel, cell-based, JC-1 fluorescence, basal, 24 h, 100 nL (AID 1138).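 Further: A549 lung adenocarcinoma cells under basal conditions with no added stimulus; test concentration not given here.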 The note with it: higher = more signal.
For another experiment, the system named is Lefty1. Description: Lefty1 binders on small-molecule microarrays, primary screen, biochemical, small-molecule microarray, 635/667 nm fluorescence (AID 1139). Conditions: small-molecule microarray binding, fluorescence 635/667; higher = more signal.
Experiment [8] deals with wheat germ agglutinin (Triticum aestivum), Alexa647-labelled. Description: wheat germ agglutinin binders on compound microarrays, profiling panel, artefact control for SMM control-protein annotation, biochemical, small-molecule microarray, 635/667 nm fluorescence (AID 1140).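 Further: score merges 667 nm feature emission with signal to noise over triplicate slides.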 Conditions: WGA-A647 binding, 635 nm fluorescence, higher = more signal.
The target of experiment [9] is Luciferin 4-monooxygenase (Photinus pyralis) (UniProt P08659). Description: firefly luciferase enzyme inhibitors, primary screen, biochemical, luminescence, purified enzyme, 2006 set (AID 1141).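 Further: cell-free assay with purified firefly luciferase at 100 ng per well in PBS; test concentration not given here.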 The note with it: SteadyGlo luminescence, 30 min, higher = more signal, called active from +8 up or from −8 down.
Sequence of Luciferin 4-monooxygenase (Photinus pyralis) (P08659 whole entry, looked up): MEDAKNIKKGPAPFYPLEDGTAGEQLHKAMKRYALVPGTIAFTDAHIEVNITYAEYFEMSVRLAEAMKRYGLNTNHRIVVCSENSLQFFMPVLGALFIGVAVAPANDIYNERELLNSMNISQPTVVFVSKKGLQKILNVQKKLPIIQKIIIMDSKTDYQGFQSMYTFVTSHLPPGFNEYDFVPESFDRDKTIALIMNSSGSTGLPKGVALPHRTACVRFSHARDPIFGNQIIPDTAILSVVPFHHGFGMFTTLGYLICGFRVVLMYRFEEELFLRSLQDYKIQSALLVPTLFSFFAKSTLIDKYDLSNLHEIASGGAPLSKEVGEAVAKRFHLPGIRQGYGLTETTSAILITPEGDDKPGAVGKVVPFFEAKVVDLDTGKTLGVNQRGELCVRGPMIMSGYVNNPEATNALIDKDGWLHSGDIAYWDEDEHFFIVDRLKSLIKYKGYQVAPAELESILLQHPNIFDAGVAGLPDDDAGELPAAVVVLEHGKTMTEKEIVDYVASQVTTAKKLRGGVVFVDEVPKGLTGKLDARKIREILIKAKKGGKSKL

Sequence of Fibroblast growth factor 2 (Homo sapiens) (P09038 whole entry, looked up): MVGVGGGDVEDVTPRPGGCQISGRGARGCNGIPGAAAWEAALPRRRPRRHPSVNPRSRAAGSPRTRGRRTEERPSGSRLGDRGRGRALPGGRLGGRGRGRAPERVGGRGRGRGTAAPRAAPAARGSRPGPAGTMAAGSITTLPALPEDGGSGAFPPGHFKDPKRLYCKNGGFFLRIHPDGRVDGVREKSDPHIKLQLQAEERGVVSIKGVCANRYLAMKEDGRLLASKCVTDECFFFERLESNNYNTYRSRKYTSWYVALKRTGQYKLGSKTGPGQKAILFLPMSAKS
Sequence of Follistatin (Homo sapiens) (P19883 whole entry, looked up): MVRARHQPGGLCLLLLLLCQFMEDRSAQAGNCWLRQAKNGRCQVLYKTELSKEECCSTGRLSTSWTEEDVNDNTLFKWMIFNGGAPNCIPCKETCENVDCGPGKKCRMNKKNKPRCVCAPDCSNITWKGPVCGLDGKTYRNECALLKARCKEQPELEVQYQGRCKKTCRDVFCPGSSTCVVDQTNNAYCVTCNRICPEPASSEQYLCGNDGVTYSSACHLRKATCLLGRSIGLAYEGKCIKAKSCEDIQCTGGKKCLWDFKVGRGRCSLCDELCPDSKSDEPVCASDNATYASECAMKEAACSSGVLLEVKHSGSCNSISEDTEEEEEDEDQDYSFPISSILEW
Sequence of Focal adhesion kinase 1 (Homo sapiens) (Q05397 whole entry, looked up): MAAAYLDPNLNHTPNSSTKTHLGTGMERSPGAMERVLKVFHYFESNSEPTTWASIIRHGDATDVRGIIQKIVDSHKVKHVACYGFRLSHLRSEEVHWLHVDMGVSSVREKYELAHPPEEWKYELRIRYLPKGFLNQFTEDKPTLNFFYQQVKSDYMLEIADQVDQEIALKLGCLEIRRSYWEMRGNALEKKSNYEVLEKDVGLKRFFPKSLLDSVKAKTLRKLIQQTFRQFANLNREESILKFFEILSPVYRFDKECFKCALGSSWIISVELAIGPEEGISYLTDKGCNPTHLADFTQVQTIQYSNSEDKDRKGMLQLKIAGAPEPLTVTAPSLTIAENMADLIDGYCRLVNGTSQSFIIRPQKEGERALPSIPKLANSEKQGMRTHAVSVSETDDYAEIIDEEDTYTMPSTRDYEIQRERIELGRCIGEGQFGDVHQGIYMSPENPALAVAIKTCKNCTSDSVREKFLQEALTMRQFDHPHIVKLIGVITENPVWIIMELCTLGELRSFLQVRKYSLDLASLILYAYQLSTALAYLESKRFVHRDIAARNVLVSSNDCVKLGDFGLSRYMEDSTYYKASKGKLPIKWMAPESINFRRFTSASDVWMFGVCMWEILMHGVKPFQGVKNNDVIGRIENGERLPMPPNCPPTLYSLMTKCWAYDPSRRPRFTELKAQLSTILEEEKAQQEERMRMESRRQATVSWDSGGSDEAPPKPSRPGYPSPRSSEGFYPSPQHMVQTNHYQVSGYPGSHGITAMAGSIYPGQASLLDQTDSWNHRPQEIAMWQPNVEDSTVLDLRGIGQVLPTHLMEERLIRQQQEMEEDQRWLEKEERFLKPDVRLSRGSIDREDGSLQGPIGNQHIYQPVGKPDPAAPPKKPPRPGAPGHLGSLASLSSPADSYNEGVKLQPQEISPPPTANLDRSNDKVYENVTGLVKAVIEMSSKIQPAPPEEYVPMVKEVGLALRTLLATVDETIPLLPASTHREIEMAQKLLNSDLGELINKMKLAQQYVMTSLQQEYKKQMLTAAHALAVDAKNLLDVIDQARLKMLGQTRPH

In the case of `C[C@@H]1ON(c2ccccc2)[C@H](c2ccccc2)[C@H]1C(=O)O`, the composite z-score was 0.468 in experiment [1]; 0.212 in experiment [2]; 0.209 in experiment [3]; 0.722 in [4]; 1.3 in experiment [5]; 0.931 in experiment [6]. Besides, the composite z-score in the experiment on Lefty1 came to 0.309; in [8], 0.607. The values for the z-score in [7] and in experiment [9] were -0.152 and -0.0018 (inactive), respectively.

Regarding `COC(=O)[C@@]1(Cc2ccccc2)[C@H]2c3cc(C(=O)N(C)C)n(CCO)c3C[C@H]2CN1C(=O)c1ccccc1`, the composite z-score is 1.86 in experiment [1]; 1.16 in experiment [2]; 1.89 in experiment [3]; 1.02 in [4]; -0.535 in experiment [5]; -0.541 in [6]. Moreover, the composite z-score was -0.986 with Lefty1 and 1.41 in experiment [8]. The results for the z-score in experiment [7] and in experiment [9] were 0.628 and 2.11 (inactive), respectively.

As for `CN(C)CCCCNC(=O)[C@H]1C[C@H]2C(=O)N3CCC[C@H]3C(=O)N2[C@H]1c1cccc(OCCO)c1`, the composite z-score worked out at 1.96 in experiment [1]; 0.74 in experiment [2]; 1.02 in [3]; 0.311 in experiment [4]; 1.21 in [5]; 0.382 in [6]. Moreover, the composite z-score in the experiment with Lefty1 was found to be 0.365; in experiment [8], 1.15. For the same compound, the z-score in [7] was -0.159; in experiment [9] it was 0.83 (inactive).

For the compound `COc1ccc(C(O)C2C=CC3C(=O)N(c4ccccc4)C(=O)C3N2Nc2ccc(C#N)cc2)cc1OCc1ccccc1` (stereo not given), the composite z-score is 1.86 in experiment [1]; 1.21 in experiment [2]; 1.3 in experiment [3]; 0.506 in experiment [4]; 0.636 in experiment [5]; -0.529 in experiment [6]. Also, the composite z-score in the experiment on Lefty1 is -0.56; in [8], 1.15. Also, the z-score in experiment [7] was 0.399; in [9], 0.188 (inactive).

On to `COCCCNC(=O)[C@@]1(CCC(=O)OC(C)(C)C)COC(c2ccc(OCCCO)cc2)=N1`, for which the composite z-score was 0.839 in experiment [1]; 1.27 in experiment [2]; 0.403 in [3]; 1.04 in experiment [4]; 0.636 in [5]; 0.502 in [6]. Also, the composite z-score in the experiment on Lefty1 was -0.322; in experiment [8], 0.386. Also, the figures for the z-score in [7] and in experiment [9] were -0.274 and 0.75 (inactive), respectively.

Regarding `C[C@@H]1NC(=O)C([C@@H](C)OCc2ccccc2)NC(=O)[C@@]23C(=O)N[C@@H](Cc4ccccc4)C2[C@H](C)[C@@]2(C)O[C@H]2C3/C=C/C/C=C\CNC1=O` (stereo not given in full), the composite z-score in experiment [1] is -0.839; in experiment [2], -1.36; in experiment [3] it was -0.526; in experiment [4], -0.397; in experiment [5], 0.0746; in [6], 0.0742. For the same compound, the composite z-score with Lefty1 was 0.0892; in [8] it was -0.117. For the same compound, the z-score in experiment [7] is -0.0956; in experiment [9], 0.0545 (inactive).

As for `COc1ccc([Si](C)(C)[C@@H]2[C@@H](CC(=O)N3CCC[C@H]3CO)O[C@]3(C(=O)N(Cc4cccc(N5CCCCC5=O)c4)c4ccccc43)[C@H]2C)cc1`, the composite z-score was found to be 2.54 in experiment [1]; 1.03 in experiment [2]; 0.0576 in experiment [3]; 0.641 in experiment [4]; 0.767 in [5]; 0.473 in [6]. The values for the composite z-score (in the experiment with Lefty1; in experiment [8]) were 1.23 and 0.307, respectively. For the same compound, the z-score is 0.218 in [7] and -1.86 (inactive) in experiment [9].

For the compound `COC(=O)C(CC#Cc1ccc2c(c1)[C@]1(C(=O)N2)[C@H](c2ccc(OCCO)cc2)N2[C@H](c3ccccc3)[C@H](c3ccccc3)OC(=O)[C@H]2[C@@H]1C(=O)N1CCCCCCC1)C(=O)OC`, the composite z-score in experiment [1] turned out to be 2.65; in experiment [2] it was 1.17; in experiment [3], 2.67; in [4] it was 0.68; in experiment [5], 1.45; in experiment [6], 0.724. In addition, the composite z-score was 1.24 in the experiment on Lefty1 and 1.46 in experiment [8]. Further, the figures for the z-score in experiment [7] and in experiment [9] were -1.39 and -0.596 (inactive), respectively.

With `CC(C)C(=C=CC[C@H](O)c1ccccc1OCCO)C[C@H](O)COCc1ccccc1`, the composite z-score in experiment [1] is 1.12; in experiment [2] it was -0.141; in [3], -0.27; in experiment [4] it was -0.513; in [5], -0.0978; in experiment [6] it was 0.107. Further, the composite z-score in the experiment with Lefty1 was found to be 0.346; in [8] it was 0.133. The z-score in experiment [7] was 0.742; in experiment [9] it was -0.961 (inactive).

Regarding `CN(C)CCCNC(=O)[C@@]1(C)c2ccccc2C(=O)N(Cc2ccc(OC(F)(F)F)cc2)[C@H]1c1ccc(CO)cc1`, the composite z-score in experiment [1] came out at 0.117; in experiment [2], 0.365; in [3], 0.37; in [4] it was 0.294; in experiment [5] it was 0.948; in experiment [6] it was 0.389. Besides, the composite z-score was -0.425 with Lefty1 and 0.668 in experiment [8]. The z-score in experiment [7] was -0.664; in experiment [9] it was 0.14 (inactive).

For `COCC(=C=CC[C@H](O)c1ccccc1OCCO)C[C@H](O)COCc1ccccc1`, the composite z-score is 2.34 in experiment [1]; 1.19 in [2]; 0.516 in experiment [3]; 0.272 in [4]; 0.792 in experiment [5]; 0.659 in experiment [6]. The composite z-score with Lefty1 was found to be 0.632; in experiment [8], 0.0903. Besides, the values for the z-score in experiment [7] and in experiment [9] were 1.26 and -1.06 (inactive), respectively.

In the case of `CN(C)C(=O)[C@]1(Cc2ccccc2)N=C(c2ccc(OCCCO)cc2)O[C@@H]1c1ccccc1CN=[N+]=[N-]`, the composite z-score in experiment [1] stood at 0.997; in [2] it was 1.21; in experiment [3], 0.438; in [4], 1.02; in experiment [5] it was 1.04; in experiment [6] it was 0.287. Also, the results for the composite z-score (in the experiment with Lefty1; in experiment [8]) were 0.463 and 0.569, respectively. Also, the z-score is 0.829 in experiment [7] and 0.361 (inactive) in [9].

As to `CCOC(=O)C1=CC[C@@H](c2ccccc2)N(S(=O)(=O)c2ccc(C)cc2)[C@H]1c1ccccc1I`, the composite z-score was determined as 1.5 in experiment [1]; 1.21 in [2]; 0.475 in [3]; 0.995 in [4]; 0.923 in [5]; 0.184 in experiment [6]. Also, the composite z-score in the experiment on Lefty1 was -0.163; in [8], 1.01. Also, the z-score was 1.27 in experiment [7] and 1.55 (inactive) in experiment [9].

`CCOC(=O)C[C@H]1[C@H](OC(=O)c2ccccc2-c2ccccc2)[C@@H](NC(=O)C2CCCCC2)c2cc(OCCCO)ccc2N1C(=O)c1ccc2ccccc2n1`: the composite z-score in experiment [1] is 0.316; in [2], 0.667; in [3], 0.853; in experiment [4], 0.593; in [5], 1.15; in [6], 0.889. In addition, the composite z-score with Lefty1 is 1.09; in [8] it was 0.27. For the same compound, the z-score in [7] was 0.309; in experiment [9], 0.595 (inactive).

Source of the values: PubChem BioAssay.
